Source: PubChem BioAssay (EPA / NIEHS)
Records with an inconclusive call do not appear. Active and inactive are the calls of the source. Rule for the calls: active = hit-call score of the fitted dose curve at least 0.9, where 1 is the maximum; inconclusive = response in the unintended direction; inactive = score below 0.9.

How the values were obtained:
[1] = target: human Constitutive Androstane Receptor (CAR), NR1I3 (gene 9970) (UniProt Q14994); test: NVS_NR_hCAR_Antagonist: NovaScreen (NVS) Nuclear Receptor Binding Assay for human Constitutive Androstane Receptor Antagonism (CAR) (AID 2283344)
Sequence of human Constitutive Androstane Receptor (CAR), NR1I3 (gene 9970) (Q14994 whole entry, looked up): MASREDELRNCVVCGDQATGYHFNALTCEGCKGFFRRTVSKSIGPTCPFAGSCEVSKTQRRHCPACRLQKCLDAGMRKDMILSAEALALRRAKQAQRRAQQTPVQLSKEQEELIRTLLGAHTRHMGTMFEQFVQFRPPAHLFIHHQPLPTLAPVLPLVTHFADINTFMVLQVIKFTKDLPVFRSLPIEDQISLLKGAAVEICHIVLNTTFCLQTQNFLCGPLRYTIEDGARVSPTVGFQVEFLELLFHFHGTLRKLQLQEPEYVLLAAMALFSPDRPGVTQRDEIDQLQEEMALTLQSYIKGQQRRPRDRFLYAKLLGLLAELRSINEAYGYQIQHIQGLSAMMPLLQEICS
Summary of the method: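 Cell-free TR-FRET binding read 1 h after dosing, antagonist mode; loss of signal versus DMSO baseline. Primary screen in duplicate at a single 25 uM; actives retested in concentration series.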

NCBI gene 100848466 = test: NVS_NR_bPR: NovaScreen (NVS) Nuclear Receptor Binding Assay for bovine Progextron Receptor (PR) (AID 2283343);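 note: actives lower bound radioligand signal below DMSO meaning displacement of the label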
Summary of the method: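 Bovine uterine membrane preparation, cell-free; radioligand competitive displacement measured by scintillation counting 18 hours after dosing. Loss of signal versus DMSO baseline indicates binding; primary HTS single concentration 25 uM in duplicate, actives followed in concentration series.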

Clc1cccc(Cl)c1
outcome [1]: inactive

CCCCCCCCCCCCc1cccc(S(=O)(=O)O)c1
AC50 (NCBI gene 100848466): 19.5 µM (active) | AC50 [1]: 17.9 µM (active)

CC(C)O.CC(C)O.OCCN(CCO)CCO.OCCN(CCO)CCO.[Ti]
AC50 [1]: 25 µM (active)
